An excerpt weighted towards active compounds, which were near 2.4% of everything screened.
D2 PAM-1 – D2 dopamine receptor (human) potentiation; hit rate 0.34% among 340,000; potentiation, % at 10 µM; HEK293 T-REx D2, calcium flux, EC20 dopamine potentiation; P14416;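 active means potentiation over 3 SD above the plate norm, cut at about 30% in these data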
Target sequence (P14416 whole entry, looked up): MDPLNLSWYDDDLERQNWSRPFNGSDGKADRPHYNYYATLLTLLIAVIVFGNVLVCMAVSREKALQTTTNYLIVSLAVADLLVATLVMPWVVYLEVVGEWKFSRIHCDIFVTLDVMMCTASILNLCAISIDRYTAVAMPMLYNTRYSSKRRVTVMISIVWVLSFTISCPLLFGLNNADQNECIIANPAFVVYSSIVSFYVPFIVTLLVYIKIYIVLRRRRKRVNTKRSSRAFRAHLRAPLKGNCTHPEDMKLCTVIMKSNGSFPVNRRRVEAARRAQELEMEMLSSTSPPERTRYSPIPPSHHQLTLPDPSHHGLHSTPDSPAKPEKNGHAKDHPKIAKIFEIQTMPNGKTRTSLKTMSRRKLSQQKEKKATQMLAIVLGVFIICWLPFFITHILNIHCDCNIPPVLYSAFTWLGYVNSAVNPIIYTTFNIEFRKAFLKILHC
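Potentiation of an EC20 dopamine calcium response measured kinetically over 180 s, after a preceding 180 s compound-only read flagging agonists. Cells: inducible Hek293 Trex D2 line, 4000/well, cultured overnight at 30 C before dye loading.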
D2 antag – antagonizes the human D2 dopamine receptor; P14416; HEK293 TREx D2 cells, calcium flux, dopamine EC80; inhibition, % at 10 µM; hit rate 2% among 340,000; AID 485344; in the data active means inhibition above about 30%; inactive means below that, where a call was filed
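Inhibition of EC80 dopamine-driven calcium flux, recorded kinetically, defines activity here; cells are a tetracycline-induced HEK293 T-REx line expressing force-coupled D2.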
D2 ag-1 – agonists of human D2 dopamine receptor; P14416; HEK293 T-REx D2 cells, calcium flux agonist mode; activation, % at 2 µM; hit rate 0.53% among 340,000; AID 485358;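 active means activation over 3 SD above normal in the single-dose calcium agonist read, cut at about 30% in these data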
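Tetracycline-induced HEK293 Trex cells with D2 receptor force-coupled to calcium signaling, plated overnight at 30 C and loaded with no-wash calcium dye. Calcium flux read kinetically for 180 s after compound addition; responses flag agonists.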
D2 PAM-2 – human D2 receptor positive allosteric modulation; P14416; DiscoveRx D2 beta-arrestin cells, luminescence, 90 min; 100% = 57 uM dopamine signal; hit rate 0.23% among 360,000; AID 624464; potentiation, % (concentration not given with the values); in the data active means potentiation above about 50%; inconclusive means mostly about 30% to 49%
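PathHunter beta-arrestin assay in DiscoveRx D2 cells. Compounds were added with an EC20 of dopamine (50 nM final) for 90 min at 37 deg C. Luminescence was read 1 h after detection reagent, with 57 uM dopamine as the EC100 control.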
D2 ag-2 – human D2 receptor agonism in beta-arrestin assay. P14416. DiscoveRx PathHunter D2 beta-arrestin, luminescence, 90 min; 100% = 57 uM dopamine signal. activation, % (concentration not given with the values). hit rate 0.084% among 360,000. AID 624465; in the data active means activation above about 40%; inconclusive means between about 15% and that limit
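DiscoveRx PathHunter D2 beta-arrestin cells (2,100/well) attached overnight, then compound-stimulated 90 min at 37 C in HBSS/10 mM HEPES/0.1% Tween-20 buffer; beta-galactosidase complementation read by luminescence after 1 h at ambient temperature. Dopamine 57 uM final (EC100) as control.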
Of the large screens only hits and unclear results are named; the others gave an inactive call.

O=C1NC(=S)NC(=O)C1=Cc1cccc2cc3ccccc3cc12	none
CN1CC=C(c2c[nH]c3ccccc23)CC1	D2 antag 75
Cc1cccc(Cn2cccc(C(=O)Nc3nnc(C)s3)c2=O)c1	none (no result: D2 antag, D2 PAM-2, D2 ag-2)
C=C1C(O)[C@@H]2O[C@]3(CC[C@H](/C=C/C(C)[C@@H]4CC(C)=CC5(O[C@H](C[C@@](C)(O)C(=O)O)CCC5O)O4)O3)CC[C@H]2O[C@@H]1C(O)CC(C)[C@H]1OC2(CCCCO2)CCC1C (stereo partly specified)	none (no result: D2 PAM-1, D2 antag, D2 ag-1)
O=C1CN=C(c2ccccc2Cl)c2cc(Cl)ccc2N1Cc1cccc(Cl)c1	none (no result: D2 antag, D2 PAM-2, D2 ag-2)
CCCCc1nn2c(=O)cc(COC(=O)Cc3ccccc3)nc2s1	none (no result: D2 antag, D2 PAM-2, D2 ag-2)
N#Cc1cc2c(nc1SCC(=O)Nc1ccc(C(F)(F)F)cc1)C1CCN2CC1	none (no result: D2 antag, D2 ag-1, D2 PAM-2, D2 ag-2)
COc1ccc(C[C@@H]2c3cc(O)c(OC)cc3CCN2C)cc1O	D2 antag 52
O=C(CCCN1CCC(n2c(=O)[nH]c3ccccc32)CC1)c1ccc(F)cc1	D2 antag 77
COc1ccc(CC2c3cc(OC)c(OC)cc3CCN2C)cc1OC (stereo unspecified)	none (no result: D2 PAM-1, D2 antag, D2 ag-1)
CCCCCCN1CCN(c2ccc(Cl)cc2)CC1	D2 antag 51
C[C@@H]1CC[C@H]2[C@@H](C)C(=O)O[C@@H]3O[C@@]4(C)CC[C@@H]1[C@]32OO4	D2 PAM-2 64, D2 ag-2 inconclusive
CCOC(=O)CNC(=O)N1Cc2cc(N3CCOCC3)ccc2-n2nncc2C1	none (no result: D2 PAM-1, D2 antag, D2 ag-1)
CCCn1cc2c3c(cccc31)C1CC(C)CN(C)C1C2 (stereo unspecified)	D2 antag 87, D2 ag-1 39 (no result: D2 PAM-2, D2 ag-2)
CC(=O)O[C@@]12CO[C@@H]1C[C@H](OC1OCC(O)C(O)C1O)[C@@]1(C)C(=O)[C@H](O)C3=C(C)[C@@H](OC(=O)[C@H](O)[C@@H](NC(=O)c4ccccc4)c4ccccc4)C[C@@](O)([C@@H](OC(=O)c4ccccc4)C12)C3(C)C (stereo partly specified)	D2 antag 38
CN1CCN(c2csc3ccc(F)cc3c2=O)CC1	none (no result: D2 antag, D2 ag-1, D2 PAM-2, D2 ag-2)
Cc1ccc(C(C)C)c(OCC#CCN2CCCC2)c1	D2 antag 35, D2 PAM-2 61
CN1CCC(OC(=O)C2c3ccccc3Oc3ccccc32)CC1	D2 antag 33
CCOc1ccccc1NC(=O)c1cccn(Cc2ccccc2C)c1=O	none (no result: D2 antag, D2 PAM-2, D2 ag-2)
CCOc1ccc(CN(CCc2ccc3c(c2)OCO3)Cc2cccc(Br)c2)cc1	none (no result: D2 antag, D2 ag-1, D2 PAM-2, D2 ag-2)
COc1cccc(CNCCc2c[nH]c3ccccc23)c1	D2 antag 46
Cc1cc(NC(=O)c2cccn(Cc3cccc([N+](=O)[O-])c3)c2=O)no1	none (no result: D2 antag, D2 PAM-2, D2 ag-2)
O=C(Nc1ccc2c(c1)OCCO2)c1cccn(Cc2cccc([N+](=O)[O-])c2)c1=O	none (no result: D2 antag, D2 PAM-2, D2 ag-2)
Cc1cccc(CN2CCN(Cc3ccc(Cl)cc3)CC2)c1	none
CCCCOCCCn1c(N)c(C(=O)OC(C)COC)c2nc3ccccc3nc21 (stereo unspecified)	none
O=C(Nc1ccccc1)Oc1ccccc1	none
Cc1ccc(-c2cc(-c3ccccc3)cc(-c3ccccc3)[n+]2-c2ccccc2)cc1	D2 antag 38
Cc1cc(NCCN)nc2ccccc12	D2 antag 58
COCCCn1c(N)c(C(=O)OC(C)COC)c2nc3ccccc3nc21 (stereo unspecified)	D2 antag 43
Cc1cc2c(C(F)(F)F)cc(=O)oc2c2c1NCCC2	none
CC(C)Cc1nc2cccnc2n1C1CCNCC1	none (no result: D2 antag, D2 PAM-2, D2 ag-2)
CCC(C)NC(=O)CCC(=O)OC1O[C@H]2OC3(C)CC[C@H]4[C@H](C)CCC(C1C)C24OO3 (stereo partly specified)	D2 ag-2 57
CCc1ccccc1NC(=O)c1cccn(Cc2ccccc2F)c1=O	none (no result: D2 antag, D2 PAM-2, D2 ag-2)
CC(/C=C(\C)Nc1ccccc1)=Nc1ccccc1	D2 PAM-1 37
CN(CCc1nnc(N)s1)[N+](=O)[O-]	D2 antag 48
CCN1CCN(Cc2cc(C(C)(C)C)c(O)c(C(C)(C)C)c2)CC1	D2 antag 46 (no result: D2 PAM-2, D2 ag-2)
CCN1/C(=C\C=C\C2=[N+](CC)c3ccccc3C2(C)C)C(C)(C)c2ccccc21	D2 ag-1 50
Cc1ccc(Cn2cccc(C(=O)Nc3ccc(C)c(Cl)c3)c2=O)cc1	none (no result: D2 antag, D2 PAM-2, D2 ag-2)
CN1CC[C@@]23CCCC[C@@H]2[C@@H]1Cc1ccc(O)cc13	none (no result: D2 PAM-1, D2 antag, D2 ag-1)
CCC1C2Cn3c(nc4ccccc43)C1N(C)O2 (stereo unspecified)	D2 PAM-1 34
C[C@]12CCC3C(CC[C@H]4C[C@H](O)CC[C@]34C)C1[C@@H](O)C[C@@H]2O (stereo partly specified)	none (no result: D2 PAM-1, D2 antag, D2 ag-1)
Cc1ccc2c(c1)C1CN(C)CCC1N2C(=O)/C(C#N)=C/c1ccc2c(c1)OCO2 (stereo unspecified)	D2 antag 48
c1ccc(-c2cc(-c3ccccc3)[n+](-c3ccccc3)c(-c3ccccc3)c2)cc1	none (no result: D2 PAM-1, D2 antag, D2 ag-1)
CN1/C(=C\C=C2C(=O)NC(=S)NC2=O)C(C)(C)c2ccccc21	D2 antag 31, D2 ag-1 128
COc1cc(C)c(CN2CC=C(c3ccc(F)cc3)CC2)cc1C	D2 antag 84
Fc1cccc(F)c1CN1CCN(c2ccc(Cl)cc2)CC1	none
COc1ccccc1CN1CCN(C(=O)COc2ccccc2)CC1	D2 antag 33
OC1(c2ccc(F)cc2)CCNC1 (stereo unspecified)	D2 antag 86
COC(=O)C1=C(c2ccc(OCc3ccccc3)cc2)C[C@@H]2CC[C@H]1N2C(=O)NC1CCN(Cc2ccccc2)CC1	D2 antag 70
CC(C)[C@@]1(NC(=O)[C@@H]2C=C3c4cccc5[nH]cc(c45)C[C@H]3N(C)C2)O[C@@]2(O)[C@@H]3CCCN3C(=O)[C@H](Cc3ccccc3)N2C1=O	D2 antag 80, D2 ag-1 64 (no result: D2 PAM-2, D2 ag-2)
O=C(Nc1ccc(OC(F)(F)F)cc1)c1cccn(Cc2ccccc2Cl)c1=O	none (no result: D2 antag, D2 PAM-2, D2 ag-2)
CC(=NCCC1=CCCCC1)c1c(O)n(-c2ccccc2)c(=O)[nH]c1=O	D2 antag 31
c1ccc(CN2CCc3nc4ccccc4cc3C2)cc1	D2 antag 76, D2 ag-1 78, D2 ag-2 95
O=c1cc(C(F)(F)F)c2cc3c4c(c2o1)CCCN4CCC3	D2 antag 79, D2 ag-1 143
Cc1ccsc1C(=O)C1CCCN(Cc2cccc(-n3cccn3)c2)C1 (stereo unspecified)	none
NCCc1c[nH]c2ccc(F)cc12	D2 antag 95 (no result: D2 PAM-2, D2 ag-2)
COc1cc(/C=C/c2nc3ccccc3c(=O)n2-c2ccc(Br)c(C)c2)ccc1O	none (no result: D2 PAM-1, D2 antag, D2 PAM-2, D2 ag-2)
CCCCn1c(NC(=O)c2ccc(Br)o2)c(C(=O)OCC)c2nc3ccccc3nc21	D2 ag-1 37
CC(C)(C)NC(=O)C1CC2CCCCC2CN1 (stereo unspecified)	D2 antag 64
COC(=O)C1=C(C(=O)OC)C2OC1c1cc3ccccc3cc12	none (no result: D2 PAM-1, D2 antag, D2 ag-1)
CCOc1ccc(CN2CCN(C(=O)Cc3ccccc3)CC2)cc1	none
CC(C)[C@H]1C(=O)N2CCC[C@H]2[C@]2(O)O[C@](NC(=O)[C@@H]3C=C4c5cccc6[nH]cc(c56)C[C@H]4N(C)C3)(C(C)C)C(=O)N12	D2 antag 88, D2 ag-1 84, D2 PAM-2 66, D2 ag-2 80
Cc1ccsc1C(=O)C1CCCN(Cc2cccc(OCCO)c2)C1 (stereo unspecified)	D2 antag 52
CCN1CCN(c2ccc(NC(C)=O)cc2Cl)CC1	D2 antag 42
CCOC(=O)c1ccccc1C(=O)OCC	none (no result: D2 PAM-1, D2 antag, D2 ag-1)
